Bioassay records deposited in PubChem BioAssay by The Scripps Research Institute Molecular Screening Center.
GPR151 activ: activates the human receptor GPR151; activation, % at 11.2 µM; PathHunter beta-arrestin GPR151 cells, luminescence; 1% of 650,000 active; Q8TDV0; AID 1508602; in the data active means activation above about 4.9%;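 further: 0% = median of compound wells and 100% = cells with positive control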
Target sequence (Q8TDV0 whole entry, looked up): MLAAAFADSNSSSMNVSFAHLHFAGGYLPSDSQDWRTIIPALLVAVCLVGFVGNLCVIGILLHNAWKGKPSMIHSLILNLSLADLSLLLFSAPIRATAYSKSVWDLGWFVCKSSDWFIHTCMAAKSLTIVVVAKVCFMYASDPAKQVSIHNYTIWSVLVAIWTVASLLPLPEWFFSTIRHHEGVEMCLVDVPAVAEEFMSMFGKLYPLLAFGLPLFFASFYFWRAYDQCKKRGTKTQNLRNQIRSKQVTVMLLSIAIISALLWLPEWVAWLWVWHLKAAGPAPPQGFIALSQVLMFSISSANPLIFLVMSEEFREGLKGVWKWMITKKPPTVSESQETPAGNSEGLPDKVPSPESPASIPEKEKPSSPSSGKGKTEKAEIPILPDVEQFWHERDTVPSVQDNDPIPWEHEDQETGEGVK
FBW7 activator: activators of human E3 ligase FBW7; Q969H0; AlphaScreen FBW7–phospho-cyclin E peptide binding, activator screen; normalized activity (activation), % at 26.1 µM; 0.13% of 650,000 active; in the data active means normalized activity above about 1.9%;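 further: purified mutant Fbw7 with reduced substrate affinity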
TEAD-YAP block: TEAD-YAP interaction inhibition; HEK-TIYL cells, TEAD-Gal4/YAP UAS-luciferase luminescence; inhibition, % at 9.12 µM; 1.4% of 640,000 active; in the data active means inhibition above about 32%;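 further: 0% = median of test compound wells and 100% = reference inhibitor wells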
MITF primary: human MITF inhibition, primary screen; inhibition, % at 2.6 µM; AlphaScreen MITF homodimerization, bead proximity signal; O75030; 0.91% of 650,000 active; in the data active means inhibition above about 50%;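 further: 0% = vehicle wells with protein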
Active calls of the source: *. In the library only some 3.5% were active in any assay of this set; here they are far more common.

SMILES	GPR151 activ	FBW7 activator	TEAD-YAP block	MITF primary
Cc1cc(NC(=O)C(C)N2CCCC2)no1 (configuration not stated)	-0.9	0.7	-3.6	-17.8
CN(C)c1ccc(Nc2c([N+](=O)[O-])c(=O)oc3ccccc23)cc1	1.1	-0.1	53.4*	4.4
Cc1ccsc1/C=C1\S/C(=N/c2nccs2)NC1=O	-4.8	-1.3	37.5*	-10.2
Cc1cccc(N2CCN(C(=O)c3n[nH]c4ccccc34)CC2)c1	-0.9	0.0	-10.4	10.7
CCCc1ccc(-c2ccc(OC(=O)c3ccccc3Cl)cc2)nc1	-2.2	-0.1	70.5*	-1.8
Cc1oc2c(c1C(=O)N1CCCC1)C(=O)c1ccccc1C2=O	-1.1	-0.1	54.4*	15.7
CCC(C)Sc1nc2c(c(=O)[nH]c(=O)n2C)n1CC (configuration not stated)	-1.0	0.3	-10.1	9.4
Oc1cccc(-c2cnn3c(NCCc4ccccn4)ccnc23)c1	0.1	-0.4	84.7*	-12.7
COc1ccc(N/C=C/C(=O)c2ccccc2)cc1	-8.0	0.0	84.0*	2.9
COc1cccc(CC(=O)N2CCC3(CC2)OCc2ccccc2O3)c1OC	0.0	0.1	5.2	8.2
Nc1ccc(-c2nc3ccccc3s2)cc1	-8.6	0.1	50.9*	-7.6
O=C(/C(=C(/C(Cl)Cl)N1CCCC1)[N+](=O)[O-])N1CCCC1	1.3	-0.1	4.6	-24.7
O=C1CCCN1c1ccc(S(=O)(=O)Oc2ccc(Cl)cc2Cl)cc1	0.2	0.1	61.2*	-0.2
O=C(COc1ccccc1)N/N=C\c1ccc(O)cc1	-1.3	2.1*	6.8	14.5
O=C(N/N=C/c1cc(Cl)ccc1O)c1ccc(F)cc1	0.3	-0.1	66.6*	28.9
CC(C)n1cnc2c(Nc3ccccc3)nc(-c3ccc(C(=O)NC4CC4)cc3)nc21	-1.0	-0.1	31.9*	-20.1
CC(NC(=O)CN(c1ccc(Cl)c(Cl)c1)S(C)(=O)=O)c1ccccc1 (configuration not stated)	2.1	0.0	-2.2	-12.8
COc1ccc(OC)c(CCNCc2c(C(=O)O)n(C)c3cc(C)ccc23)c1	0.2	0.1	14.2	-0.6
CC(C)CC(NC(=O)c1ccc(Cl)cc1Cl)C(=O)O (configuration not stated)	-0.7	0.1	-1.2	6.1
CCc1cccc(C)c1NC(=O)CSc1nc2scc(-c3ccc(OC)cc3)c2c(=O)n1-c1ccccc1	2.2	0.1	6.6	4.1
CCCCOc1ccccc1/C=C1/C(=O)ON=C1c1ccccc1	1.3	0.1	-8.6	68.5*
Cc1ccccc1N=CC1=C(O)c2ccccc2C1=O	-0.5	0.0	86.7*	6.8
O=C(Nc1c(C(=O)N2CCOCC2)cnn1-c1ccccc1Cl)c1ccccc1Cl	-0.1	0.0	-0.8	-1.7
CCN(CCn1cccn1)c1nc2nonc2nc1NC1CC1	0.4	-0.1	7.6	2.7
CCC(=O)NC(c1ccc2c(c1)OCO2)c1cc([N+](=O)[O-])c2cccnc2c1O (configuration not stated)	-0.6	-0.8	-13.7	62.9*
SMILES	GPR151 activ	FBW7 activator	TEAD-YAP block	MITF primary
CC(=O)Nc1ccc(Sc2nc3ccccc3s2)c(Cl)c1	-0.6	0.0	-2.2	-7.8
CC(C)(C)CC(=O)N1CCc2cc(-c3csc(NC(=O)c4cccnc4)n3)ccc21	-0.4	0.2	35.8*	2.2
CC(=O)Nc1cc2ccccc2oc1=O	-1.1	0.2	-1.7	26.0
CCOC(=O)N1CCN(C(=O)c2cc(-c3ccncc3)nc3ccccc23)CC1	1.9	-0.1	52.0*	1.3
CCCN1C(=O)c2ccc(C(=O)Nc3ccccc3I)cc2C1=O	-1.6	0.0	7.2	6.7
COc1ccc(/C=C/c2nc3ccccc3c(=O)[nH]2)cc1O	-9.4	0.0	44.3*	5.9
CCN1CCN(CC(O)COCc2ccc3c(c2)OCO3)CC1 (configuration not stated)	0.1	0.2	5.3	11.2
O=C(Nc1sc2c(c1C(=O)O)CCCCC2)c1ccccc1	-8.9	0.1	45.7*	13.6
CCc1cc(CC)c2c(=O)c3ccccc3sc2c1	-1.2	0.2	3.2	8.2
CCN1CCN(c2nc3c(C)cccn3c(=O)c2/C=C2\SC(=S)N(C)C2=O)CC1	-0.7	0.1	3.9	-4.3
O=C(CSc1nc2ccsc2c(=O)n1-c1ccccc1)Nc1ccccc1Cl	0.9	0.0	7.2	2.4
COc1ccc(C(=O)Nc2ccc3c(c2)OCCO3)cc1	-6.8	0.1	66.4*	0.5
O=[N+]([O-])c1ccc(Nc2c(/C=N/O)[nH]c3ccccc23)cc1	0.0	0.2	5.6	5.7
COc1ccc(N2C(=O)c3ccc(Oc4ccccc4OC)cc3C2=O)cc1	3.4	-0.1	9.6	0.3
Cc1c(S(=O)(=O)N2CCN(c3cccc(C(F)(F)F)c3)CC2)c(=O)n(C)c(=O)n1C	-1.6	0.7	6.2	22.4
C1=CC2CC1CC2CN1CCN(C2CCCCC2)CC1 (configuration not stated)	-0.1	0.0	7.4	47.9
Cc1cc(C(=O)N/N=C/c2ccc(O)c(O)c2O)c(C)o1	-3.0	-1.1	2.0	52.7*
CCCN1CNC(=S)N(c2ccc(C)cc2)C1	4.9	0.0	6.7	8.3
O=C(NCCOc1ccccc1)c1ccc2nc(N3CCOCC3)sc2c1	5.8*	0.5	11.0	7.4
CC12CCC(C(=O)Nc3ccc4c(c3)OCCO4)(CC1=O)C2(C)C (configuration not stated)	-0.4	-0.2	62.3*	2.1
CC(C)N1CCc2c(sc(NC(=O)c3cc4ccccc4oc3=O)c2C(N)=O)C1	0.4	0.0	61.8*	10.3
O=C(CN1Cc2ccccc2C1)N1CCCC(c2ncncc2-c2ccncc2)C1 (configuration not stated)	0.2	3.3*	3.7	16.4
CCOc1cc(/C=N/NC(=O)c2nnn(-c3nonc3N)c2-c2ccccc2)ccc1O	-0.2	-0.1	4.1	-5.9
COc1ccc(CCC(=O)N2CCC3(CC2)OCc2ccccc2O3)cc1	3.7	-0.4	-5.2	-0.4
O=c1c(Cl)c(Cl)cnn1-c1cccc(C(F)(F)F)c1	-0.6	0.1	18.0	10.4
COc1ccccc1NC(=O)CCSCCC(=O)Nc1ccccc1OC	-0.5	-0.1	2.8	-10.8
COc1cc2c(cc1OC)C(c1cccs1)N(C(=O)c1cccnc1)CC2 (configuration not stated)	-1.9	-1.0	45.7*	9.9
O=C1N=c2ccc(Cl)cc2=C1c1sc(=Nc2ccccc2)n(-c2ccccc2)c1O	-0.3	-0.1	11.8	10.4
COc1cc(NS(=O)(=O)c2ccc3[nH]c4c(c3c2)CCCC4)cc(OC)c1OC	1.1	0.2	55.3*	6.3
